# Results published in PubChem BioAssay (NCATS).
# Results filed as inconclusive are left out. Calls of active or inactive are those of the source. Unless noted, calls come from the whole dose curve; as a rule, active = well fitted curve in the direction sought with a large enough effect; inconclusive = small, poorly fitted or top-dose-only effect, or another doubt; inactive = no such curve, though single readings can be large; an effect the other way counts as inactive or inconclusive.
# Key:
# [1] = molecular target: Lysosomal acid glucosylceramidase (Homo sapiens) (UniProt P04062); test: Glucocerebrosidase-p2 (AID 348; in the data active = potency below about 10 µM; note: potency is the fitted concentration of half-maximal effect); conditions: purified GBA, blue fluorogenic substrate, 40 min
# Lysosomal acid glucosylceramidase (Homo sapiens), sequence (P04062 whole entry, looked up): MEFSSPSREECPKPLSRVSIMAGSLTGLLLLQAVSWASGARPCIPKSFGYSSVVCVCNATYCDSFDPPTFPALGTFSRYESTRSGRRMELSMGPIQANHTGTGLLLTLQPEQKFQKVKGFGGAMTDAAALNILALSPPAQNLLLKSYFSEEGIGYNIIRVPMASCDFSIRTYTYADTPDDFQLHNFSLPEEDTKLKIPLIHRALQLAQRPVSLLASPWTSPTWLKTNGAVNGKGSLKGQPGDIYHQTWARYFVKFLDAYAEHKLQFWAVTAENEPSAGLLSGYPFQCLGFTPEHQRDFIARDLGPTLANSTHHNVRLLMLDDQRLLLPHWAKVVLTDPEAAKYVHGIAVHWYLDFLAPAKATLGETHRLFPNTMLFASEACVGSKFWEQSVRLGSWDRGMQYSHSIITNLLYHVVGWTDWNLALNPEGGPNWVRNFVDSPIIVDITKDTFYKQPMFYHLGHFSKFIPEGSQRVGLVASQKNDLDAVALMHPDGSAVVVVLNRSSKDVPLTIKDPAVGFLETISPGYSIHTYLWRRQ
# Method in brief: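 Compounds titrated from 0.6 nM upwards against 0.2 nM enzyme in pH 5.9 citric acid/KH2PO4, taurocholate, tween-20; blue fluorogenic substrate 80 uM, 40 min room temperature, stopped and read Ex 365/Em 440 for AC50.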
# [2] = AP1 Signaling Pathway (AID 357; active = well fitted curve in either direction with a large enough effect, not every such curve was filed as active;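 note: ME-180 reporter cells stimulated with EGF at its EC50 level; % is set by controls: 0 for no effect and ±100 for the full control effect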); conditions: ME-180 AP-1-bla reporter, EGF-induced, beta-lactamase ratio, 5 h; at 7.69 µM (top of the series) unless noted
# Method in brief: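 A ratiometric CCF4 readout (405 nm excitation; 460 and 530 nm emission) quantified AP-1-driven beta-lactamase in ME-180 cells after 5 h with compound and EC50 EGF; AC50 values were derived for activators and inhibitors.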
# [3] = NFAT Signaling Pathway (AID 444; active = well fitted curve in either direction with a large enough effect, not every such curve was filed as active;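 note: carbachol stimulus at about its EC50 of 1 µM final; % is set by controls: 0 for no effect and ±100 for the full control effect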); conditions: Jurkat NFAT-bla M1, carbachol, beta-lactamase ratio, 5 h; at 7.69 µM (top of the series) unless noted
# Method in brief: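 Read-out: CCF4 FRET ratio (460 nm/530 nm) after 1 h RT dye loading, used for %activity and AC50 from titration series. Cells: Jurkat NFAT-β-lactamase/M1 line, treated with compound plus 1 uM carbachol for 5 h, 37 °C.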
# [4] = Stat Signaling Pathway (AID 446; active = well fitted curve in either direction with a large enough effect, not every such curve was filed as active;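 note: ME-180 cervical cancer cells given 40 pM IL-6 alongside compound; SIE-controlled beta-lactamase reporter measured as 460/530 nm FRET emission ratio; % is set by controls: 0 for no effect and ±100 for the full control effect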); conditions: ME-180 SIE beta-lactamase reporter, IL-6 stimulated, 5 h; at 7.69 µM (top of the series) unless noted
# Method in brief: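 Screening format detects activators and inhibitors alike: ME-180 SIE-bla cells stimulated at 40 pM IL-6 for 5 hrs with compound, then dual-emission beta-lactamase read at 405 nm excitation.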
# [5] = molecular target: Glucocorticoid receptor (Homo sapiens) (UniProt P04150); test: GR-GFP Redistribution (AID 450;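 active = compounds whose dose series gives a full or clear partial fitted curve of increased nuclear translocation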; note: potency is the fitted concentration of half-maximal effect); conditions: U2OS GR-GFP nuclear translocation, laser cytometry, 2 h
# Glucocorticoid receptor (Homo sapiens), sequence (P04150 whole entry, looked up, the tested form may be a part): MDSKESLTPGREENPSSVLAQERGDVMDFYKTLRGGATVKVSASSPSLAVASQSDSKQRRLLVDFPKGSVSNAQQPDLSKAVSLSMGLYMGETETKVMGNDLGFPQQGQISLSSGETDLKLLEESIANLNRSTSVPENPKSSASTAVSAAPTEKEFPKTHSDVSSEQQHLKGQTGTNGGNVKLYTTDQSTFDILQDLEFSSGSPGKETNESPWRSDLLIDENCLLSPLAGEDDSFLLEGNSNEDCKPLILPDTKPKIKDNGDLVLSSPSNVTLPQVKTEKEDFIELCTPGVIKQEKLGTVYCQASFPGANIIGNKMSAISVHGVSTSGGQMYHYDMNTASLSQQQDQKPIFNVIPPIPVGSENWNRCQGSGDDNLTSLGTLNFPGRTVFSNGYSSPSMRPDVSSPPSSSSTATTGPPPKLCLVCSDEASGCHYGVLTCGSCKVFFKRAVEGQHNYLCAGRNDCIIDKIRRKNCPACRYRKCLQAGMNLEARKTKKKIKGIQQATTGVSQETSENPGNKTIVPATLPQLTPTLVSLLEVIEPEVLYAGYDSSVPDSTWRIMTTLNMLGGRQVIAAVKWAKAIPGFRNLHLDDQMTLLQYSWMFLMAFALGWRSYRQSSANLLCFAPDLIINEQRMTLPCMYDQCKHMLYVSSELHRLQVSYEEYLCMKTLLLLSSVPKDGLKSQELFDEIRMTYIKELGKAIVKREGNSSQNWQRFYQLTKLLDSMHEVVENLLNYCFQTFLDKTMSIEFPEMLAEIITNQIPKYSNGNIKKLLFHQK
# [6] = molecular target: Glucocorticoid receptor (Homo sapiens) (UniProt P04150); test: GR-EFC Redistribution (AID 451; calls by dose curve; note: potency is the fitted concentration of half-maximal effect); conditions: CHO-K1 GR-EFC translocation, beta-gal luminescence, 2 h
# Method in brief: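 Translocation of GR-ED fusion to nuclear EA restores b-gal, read by luminescence after 1 h room-temperature detection. Engineered CHO-K1 biosensor cells, 1,000/well, exposed 2 h at 37 C to titrations up to 46 uM final.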
# [7] = molecular target: Mitogen-activated protein kinase 10 (Mus musculus) (UniProt Q61831); test: JNK3 AlphaScreen Assay (AID 530; active = well fitted curve in either direction with a large enough effect, not every such curve was filed as active;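 note: kinase came from lysate of stimulated human HepG2 cells; signal reports phosphorylation of biotinylated GST-cJun 1-79 at Ser73 with 10 µM ATP; % is set by controls: 0 for no effect and ±100 for the full control effect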)
# Method in brief: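 Room-temperature AlphaScreen kinase assay; pre-activated HepG2 lysate as JNK3 source, biotin-GST-cJun(1-79) substrate, 10 uM ATP, compound 15 min preincubation.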
# [8] = Counterscreen qHTS for small molecule stabilizers of the endoplasmic reticulum resident proteome: GLuc-NoTag assay (AID 1508627);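 note: SH-SY5Y cells given compound then 100 nM thapsigargin to empty ER calcium; 0% = thapsigargin alone and -100% = DMSO vehicle control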
# Method in brief: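 Luminescence of Gaussia luciferase secreted into the medium (coelenterazine, 0.07x final, unlysed cells) was the read-out. Human SH-SY5Y neuroblastoma cells constitutively secreting untagged GLuc received compound for 19 h, then 100 nM thapsigargin for 4 h.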
# [9] = Confirmatory qHTS for small molecule stabilizers of the endoplasmic reticulum resident proteome: Secreted ER Calcium Modulated Protein (SERCaMP) assay (AID 1508628); note: nearly all actives have a fitted effect of over 40% in size; note: potency is the fitted concentration of half-maximal effect
# Method in brief: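 We seeded SH-SY5Y-GLuc-SERCaMP cells, added compounds (three concentrations in the primary run, eleven up to 76.6 uM in confirmation), incubated 16 h, depleted ER calcium with thapsigargin, and read luciferase 4 h later.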
# [10] = Cell Viability qHTS for small molecule stabilizers of the endoplasmic reticulum resident proteome (AID 1508629); conditions: cell viability counter-screen, 100 nM thapsigargin for final 4 h
# [11] = molecular target: Cytochrome P450 1A2 (Homo sapiens) (UniProt P05177); test: p450-cyp1a2 (AID 410; calls by dose curve; note: potency is the fitted concentration of half-maximal effect)
# Cytochrome P450 1A2 (Homo sapiens), sequence (P05177 whole entry, looked up): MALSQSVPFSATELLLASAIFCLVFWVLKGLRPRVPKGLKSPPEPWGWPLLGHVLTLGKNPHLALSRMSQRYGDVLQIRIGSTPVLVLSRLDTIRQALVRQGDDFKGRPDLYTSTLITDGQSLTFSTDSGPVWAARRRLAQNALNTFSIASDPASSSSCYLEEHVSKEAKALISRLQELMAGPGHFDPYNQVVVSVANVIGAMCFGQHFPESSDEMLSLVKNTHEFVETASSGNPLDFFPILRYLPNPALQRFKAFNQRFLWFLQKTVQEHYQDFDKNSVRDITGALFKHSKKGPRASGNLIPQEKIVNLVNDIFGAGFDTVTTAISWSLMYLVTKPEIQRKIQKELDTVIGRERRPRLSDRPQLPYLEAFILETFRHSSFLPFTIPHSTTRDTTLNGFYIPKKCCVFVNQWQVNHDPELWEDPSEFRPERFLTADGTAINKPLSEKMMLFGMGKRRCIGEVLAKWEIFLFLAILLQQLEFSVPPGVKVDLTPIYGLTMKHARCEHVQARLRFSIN
# Method in brief: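 Human CYP1A2 (20nM) demethylated Luciferin-ME at its Km (100uM) in 100mM KPO4. After 10 min compound preincubation, NADPH regeneration ran the reaction 60 min at room temperature. Luciferin was read by luminescence, normalized to 57 uM furafylline.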
# [12] = molecular target: 3',5'-cyclic-AMP phosphodiesterase 4B (Homo sapiens) (UniProt Q07343); test: qHTS Assay for Inhibitors of PDE-IV (AID 607; active = well fitted activation curve with a large enough effect in the main read-out, with a control signal flat, not every such curve was filed as active; note: % of control where 0% means no effect)
# 3',5'-cyclic-AMP phosphodiesterase 4B (Homo sapiens), sequence (Q07343 whole entry, looked up): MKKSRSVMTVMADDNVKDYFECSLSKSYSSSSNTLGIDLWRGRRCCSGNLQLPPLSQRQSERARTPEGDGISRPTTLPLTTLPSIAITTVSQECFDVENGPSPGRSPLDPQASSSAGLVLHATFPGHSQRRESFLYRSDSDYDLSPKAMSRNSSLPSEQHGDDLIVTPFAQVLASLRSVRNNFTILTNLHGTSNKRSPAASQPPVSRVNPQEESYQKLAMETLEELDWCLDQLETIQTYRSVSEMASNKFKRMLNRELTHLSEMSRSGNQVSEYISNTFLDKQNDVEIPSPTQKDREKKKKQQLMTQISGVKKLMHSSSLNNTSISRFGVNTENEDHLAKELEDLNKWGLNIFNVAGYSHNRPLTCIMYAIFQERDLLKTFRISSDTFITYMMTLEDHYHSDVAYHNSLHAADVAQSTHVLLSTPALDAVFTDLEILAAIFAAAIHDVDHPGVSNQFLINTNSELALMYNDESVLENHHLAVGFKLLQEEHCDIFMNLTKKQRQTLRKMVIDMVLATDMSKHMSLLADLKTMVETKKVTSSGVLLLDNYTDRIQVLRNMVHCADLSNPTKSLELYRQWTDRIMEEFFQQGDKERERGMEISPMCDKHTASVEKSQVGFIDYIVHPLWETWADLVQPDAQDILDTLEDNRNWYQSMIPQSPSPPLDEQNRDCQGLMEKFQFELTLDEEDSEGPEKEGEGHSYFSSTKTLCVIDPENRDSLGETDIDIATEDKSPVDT
# Method in brief: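 The readout is membrane depolarisation from a cAMP-sensing CNG channel, detected with a potential dye at ex 535/em 590. Cells were HEK293-derived (endogenous PDE-IV) at 1000 cells/well, titrated up to 22.9 uM final.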
# [13] = molecular target: Cytochrome P450 3A4 (Homo sapiens) (UniProt P08684); test: qHTS Assay for Activators of Cytochrome P450 3A4 (AID 885); note: nearly all actives have a fitted effect of over 65% in size
# Cytochrome P450 3A4 (Homo sapiens), sequence (P08684 whole entry, looked up): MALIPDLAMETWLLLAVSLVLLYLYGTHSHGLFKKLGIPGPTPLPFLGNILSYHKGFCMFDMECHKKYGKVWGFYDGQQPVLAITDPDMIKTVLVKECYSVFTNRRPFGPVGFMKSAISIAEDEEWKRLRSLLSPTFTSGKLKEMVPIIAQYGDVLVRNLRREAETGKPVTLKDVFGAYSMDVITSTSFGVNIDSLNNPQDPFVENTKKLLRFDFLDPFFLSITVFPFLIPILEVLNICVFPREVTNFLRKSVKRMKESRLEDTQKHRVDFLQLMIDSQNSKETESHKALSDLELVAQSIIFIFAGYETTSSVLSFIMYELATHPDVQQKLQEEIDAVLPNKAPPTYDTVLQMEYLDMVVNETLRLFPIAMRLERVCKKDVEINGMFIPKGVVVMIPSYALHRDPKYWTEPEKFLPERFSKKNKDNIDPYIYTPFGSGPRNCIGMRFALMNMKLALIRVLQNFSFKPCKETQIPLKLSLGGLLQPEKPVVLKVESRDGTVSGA
# Method in brief: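 Steps: enzyme/substrate mix dispensed; compound added, 10 min RT; NADPH regeneration solution added, 60 min RT; luciferin detection buffer stops reaction; 20 min later luminescence measured.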
# [14] = molecular target: Cytochrome P450 2D6 (Homo sapiens) (UniProt P10635); test: qHTS Assay for Inhibitors and Substrates of Cytochrome P450 2D6 (AID 891); note: potency is the fitted concentration of half-maximal effect; nearly all actives have a fitted effect of over 60% in size
# Cytochrome P450 2D6 (Homo sapiens), sequence (P10635 whole entry, looked up): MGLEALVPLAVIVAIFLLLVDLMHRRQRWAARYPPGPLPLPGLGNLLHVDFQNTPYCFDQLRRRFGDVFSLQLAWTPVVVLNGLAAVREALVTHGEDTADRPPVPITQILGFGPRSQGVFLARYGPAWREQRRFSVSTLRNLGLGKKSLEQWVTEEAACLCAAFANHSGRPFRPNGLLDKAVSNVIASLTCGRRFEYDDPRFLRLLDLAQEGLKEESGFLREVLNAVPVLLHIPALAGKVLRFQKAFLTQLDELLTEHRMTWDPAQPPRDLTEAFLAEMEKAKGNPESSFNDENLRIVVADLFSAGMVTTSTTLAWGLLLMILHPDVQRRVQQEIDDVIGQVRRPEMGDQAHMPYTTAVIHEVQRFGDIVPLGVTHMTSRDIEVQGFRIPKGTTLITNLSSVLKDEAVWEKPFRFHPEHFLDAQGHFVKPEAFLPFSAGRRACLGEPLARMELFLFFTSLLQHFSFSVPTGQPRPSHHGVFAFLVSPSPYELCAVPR
# Method in brief: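 Human CYP2D6 (5 nM) with 30 uM Luciferin-ME EGE (at Km) in 100 mM KPO4, compound preincubated 10 min, then NADPH regeneration system for 60 min at room temperature. Luciferin read by luminescence; normalized to 1.43 uM quinidine.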
# [15] = molecular target: Ubiquitin carboxyl-terminal hydrolase 1 (Homo sapiens) (UniProt O94782); test: Inhibitors of USP1/UAF1: Pilot qHTS (AID 504865);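 note: rhodamine fluorescence freed from ubiquitin-rhodamine substrate followed over time; top concentration of the series differs between compounds; % is set by controls: 0 for no effect and ±100 for the full control effect; nearly all actives have a fitted effect of over 35% in size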
# Ubiquitin carboxyl-terminal hydrolase 1 (Homo sapiens), sequence (O94782 whole entry, looked up): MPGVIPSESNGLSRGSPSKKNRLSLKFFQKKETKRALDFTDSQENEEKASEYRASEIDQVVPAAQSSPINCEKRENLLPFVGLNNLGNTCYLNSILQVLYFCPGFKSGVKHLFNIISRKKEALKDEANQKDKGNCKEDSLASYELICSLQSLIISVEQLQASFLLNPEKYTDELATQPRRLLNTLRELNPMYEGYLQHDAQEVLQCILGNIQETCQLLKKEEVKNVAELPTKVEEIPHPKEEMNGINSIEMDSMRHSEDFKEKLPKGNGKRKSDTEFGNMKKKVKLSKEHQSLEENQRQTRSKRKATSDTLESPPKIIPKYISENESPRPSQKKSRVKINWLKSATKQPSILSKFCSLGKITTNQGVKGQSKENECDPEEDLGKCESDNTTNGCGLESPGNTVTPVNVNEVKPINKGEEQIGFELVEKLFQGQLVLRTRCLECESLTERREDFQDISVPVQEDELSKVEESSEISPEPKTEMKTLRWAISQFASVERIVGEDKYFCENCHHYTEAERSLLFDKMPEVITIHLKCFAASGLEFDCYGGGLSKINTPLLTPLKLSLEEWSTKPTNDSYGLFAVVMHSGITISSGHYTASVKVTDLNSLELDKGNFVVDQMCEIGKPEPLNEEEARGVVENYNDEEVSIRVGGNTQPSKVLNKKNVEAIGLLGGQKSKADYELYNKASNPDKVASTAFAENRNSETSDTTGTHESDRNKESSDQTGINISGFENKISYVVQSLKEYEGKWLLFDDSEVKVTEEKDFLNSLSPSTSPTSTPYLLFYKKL
# Method in brief: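 USP1/UAF1 complex at 1 nM preincubated 15 min at room temperature with compound, then Ub-Rho substrate added at 150 nM final. Fluorescence (480/540 nm) read kinetically in 50 mM HEPES pH 7.8, 0.5 mM EDTA, 1 mM TCEP, 0.1 mg/ml BSA, 0.01% Tween-20.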
# [16] = qHTS Assay for Lipid Storage Modulators (AID 1519; calls by dose curve); conditions: Drosophila S3 cells, BODIPY lipid droplet/cell ratio, laser cytometry, cells loaded with oleic acid
# Method in brief: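 Cells seeded at 5,000 per well were treated with compounds over a concentration series and loaded with oleic acid (400 uM, as added). Lipid droplet fluorescence (488 nm excitation, 500-530 nm channel) was read by laser-scanning cytometry and normalized to 20 uM Triacsin C.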
# [17] = molecular target: Dual specificity protein kinase CLK4 (Homo sapiens) (UniProt Q9HAZ1); test: qHTS Assay for Inhibitors of CDC-like Kinase 4 (Kinase-Glo Assay) (AID 1770); note: potency is the fitted concentration of half-maximal effect; nearly all actives have a fitted effect of over 65% in size
# Dual specificity protein kinase CLK4 (Homo sapiens), sequence (Q9HAZ1 whole entry, looked up): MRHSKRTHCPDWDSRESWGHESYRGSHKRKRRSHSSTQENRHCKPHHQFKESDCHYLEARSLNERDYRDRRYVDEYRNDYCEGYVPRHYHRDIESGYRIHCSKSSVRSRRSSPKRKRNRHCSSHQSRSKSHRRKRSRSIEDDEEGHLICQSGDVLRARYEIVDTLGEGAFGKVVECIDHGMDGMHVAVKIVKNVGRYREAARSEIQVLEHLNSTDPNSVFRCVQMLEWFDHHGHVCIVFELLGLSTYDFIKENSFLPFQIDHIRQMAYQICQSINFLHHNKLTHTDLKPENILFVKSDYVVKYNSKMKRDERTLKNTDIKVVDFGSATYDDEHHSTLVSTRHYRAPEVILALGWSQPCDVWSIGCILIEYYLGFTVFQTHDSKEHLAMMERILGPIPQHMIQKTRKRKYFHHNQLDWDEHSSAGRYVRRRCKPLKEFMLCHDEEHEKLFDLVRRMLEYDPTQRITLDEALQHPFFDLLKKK
# Method in brief: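 25 nM Clk4 with 100 uM RS repeat peptide and 1 uM ATP (final) in Tris pH7.5, 10 mM MgCl2, 4.5 h at room temperature. Remaining ATP measured by Kinase-Glo luciferase luminescence.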
# [18] = molecular target: Dual specificity protein kinase CLK4 (Homo sapiens) (UniProt Q9HAZ1); test: qHTS Assay for Inhibitors of CDC-like Kinase 4 (ADP-Glo Assay) (AID 1771); note: potency is the fitted concentration of half-maximal effect; nearly all actives have a fitted effect of over 70% in size
# Method in brief: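 Clk4 (25 nM) was incubated 1 hr at room temperature with 100 uM RS repeat peptide and 1 uM ATP in buffer with 2 mM MgCl2, 0.5 mM EGTA, 2.5 mM DTT. ADP formed was quantified by ADP-Glo luminescence.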
# [19] = molecular target: Dual specificity protein kinase CLK4 (Homo sapiens) (UniProt Q9HAZ1); test: qHTS Assay for Inhibitors of CDC-like Kinase 4 (ADP-FP Assay) (AID 1795); note: potency is the fitted concentration of half-maximal effect; nearly all actives have a fitted effect of over 60% in size
# Method in brief: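 Recombinant Clk4 (6.25 nM) phosphorylated 100 uM RS repeat peptide with 1 uM ATP in 25 mM Tris pH 7.5, 10 mM MgCl2, 0.5 mM EGTA, 2.5 mM DTT, 0.01% Triton X-100 for 1 h. ADP was detected by Transcreener ADP2 competitive fluorescence polarization after 30 min at room temperature.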
# [20] = molecular target: Cytochrome P450 2C9 (Homo sapiens) (UniProt P11712); test: qHTS Assay for Inhibitors and Substrates of Cytochrome P450 2C9 (AID 883); note: % is set by controls: 0 for no effect and ±100 for the full control effect; nearly all actives have a fitted effect of over 60% in size
# Method in brief: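 Inhibition of CYP2C9 is scored as loss of luminescence, with 57uM sulphaphenazole defining 100% inhibition. Substrate Luciferin-H is used at 100uM, equal to its KM; enzyme at 10nM in 25mM KPO4, 60 min at 37C with NADPH regeneration.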
# [21] = molecular target: Cytochrome P450 3A4 (Homo sapiens) (UniProt P08684); test: qHTS Assay for Inhibitors and Substrates of Cytochrome P450 3A4 (AID 884); note: potency is the fitted concentration of half-maximal effect; nearly all actives have a fitted effect of over 50% in size
# Method in brief: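 20 nM human CYP3A4 with 25 uM Luciferin-PPXE (at KM) in 200 mM KPO4, preincubated 10 min with compound; NADPH regeneration started a 60 min RT reaction. Luciferin detected by luminescence, normalized to 57 uM ketoconazole as full inhibition.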
# [22] = Confirmation and Secondary Assay for Modulators of Hemoglobin Beta Chain Splicing at IVS2 654 locus (AID 910);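 note: HeLa cells stably carrying EGFP split by mutant beta-globin IVS2-654 intron; % of control where 0% means no effect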
# Method in brief: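 Readout: per-well total peak green fluorescence (488 nm ex, 500–520 nm em) from objects 5–250 µm, reflecting correct splicing of an EGFP-654 reporter. Compounds were applied for 2 days at 37 °C to overnight-plated HeLa EGFP-654 cells; controls were DMSO and 500 nM IVS2-654 PNA.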
# [23] = Confirmation and Secondary Assay for Modulators of Hemoglobin Beta Chain Splicing at IVS2 705 locus (AID 930);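 note: HeLa cells stably expressing the EGFP-705 splicing reporter; GFP fluorescence per well restored by corrected splicing of the IVS2-705 intron in EGFP; % of control where 0% means no effect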
# Method in brief: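 Read-out: total peak GFP fluorescence per well (488 nm excitation, 500-520 nm emission) by laser-scanning cytometry. Cells: HeLa EGFP-705 splicing reporter, 2 days compound exposure in Optimem/2% FCS.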
smiles,measurement,setting,value
CN(C)c1ncc2nc(CCc3ccccc3)c(=O)n(C[C@H]3CCCO3)c2n1,Potency,[1],> 11.4 µM (inactive)
same,"activity change, negative = inhibition",[2],-3.01% (inactive)
same,"activity change, negative = inhibition",[3],-1.26% (inactive)
same,"activity, negative = inhibition",[4],1.42% (inactive)
same,Potency,[5],> 9.22 µM (inactive)
same,Potency,[6],> 46 µM (inactive)
same,outcome,[7],inactive
same,Potency,[8],inactive
same,Potency,[9],39.8 µM (active)
same,max response,[10],23.4% (inactive)
c1cncc(-c2nc(N3CCNCC3)c3ccccc3n2)c1,Potency,[1],> 11.4 µM (inactive)
same,"activity change, negative = inhibition",[2],8.36% (inactive)
same,Potency,[11],2.51 µM (active)
same,"activity change, negative = inhibition",[3],7.65% (inactive)
same,"activity, negative = inhibition",[4],4.77% (inactive)
same,Potency,[5],> 46 µM (inactive)
same,Potency,[6],> 46 µM (inactive)
same,outcome,[7],inactive
same,Potency,[12],inactive
same,Potency,[13],inactive
same,Potency,[14],7.94 µM (active)
same,Potency,[15],inactive
same,Potency,[8],inactive
same,Potency,[9],22.4 µM (active)
same,max response,[10],15.1% (inactive)
CN1CCN(c2nc(-c3ccc4c(c3)OCO4)nc3ccccc23)CC1,Potency,[1],> 11.4 µM (inactive)
same,"activity change, negative = inhibition",[2],21.8% (inactive)
same,"activity, negative = inhibition",[4],-4.65% (inactive)
same,Potency,[5],> 46 µM (inactive)
same,Potency,[6],> 46 µM (inactive)
same,outcome,[7],inactive
same,"activity change, negative = inhibition",[16]; at 57.5 µM (top of the series),8.71% (inactive)
same,max response,[16]; measured here: cell count channel max response,28%
same,max response,[16]; measured here: lipid channel max response,35.9%
same,Potency,[17],17.8 µM (active)
same,Potency,[18],15.8 µM (active)
same,Potency,[19],14.1 µM (active)
same,Potency,[15],inactive
same,Potency,[8],inactive
same,Potency,[9],20 µM (active)
CN1CCN(c2nc(-c3ccc(N(C)C)cc3)nc3ccccc23)CC1,Potency,[1],> 11.4 µM (inactive)
same,"activity change, negative = inhibition",[2],5.88% (inactive)
same,Potency,[11],12.6 µM (active)
same,"activity change, negative = inhibition",[3],-2.47% (inactive)
same,"activity, negative = inhibition",[4],3.05% (inactive)
same,Potency,[5],> 46 µM (inactive)
same,Potency,[6],> 46 µM (inactive)
same,outcome,[7],inactive
same,Potency,[12],inactive
same,"activity change, negative = inhibition",[20],9.44% [at 2.29 µM] (inactive)
same,Potency,[21],15.8 µM (active)
same,Potency,[13],inactive
same,Potency,[14],3.16 µM (active)
same,outcome,[22],inactive
same,outcome,[23],inactive
same,Potency,[8],inactive
same,Potency,[9],inactive
same,max response,[10],17.5% (inactive)
